Measurements taken from ChEMBL document CHEMBL3988442, “University of Dundee, Small-Polar-MMV Screening Library” (2021).
For some assays here: Results with a measured potency or affinity are listed apart.

Key:
Set-up in all cases: scale not given: direction of the effect not stated beside the values
[1] = target: Protein translocase subunit SecA (Escherichia coli (strain K12)) (UniProt P10408); assay: Assay to Identify E. coli SecA ATPase Inhibitors; format: functional; settings: 30 µM
[2] = target: T1, Ubiquitin-activating enzyme e1, putative (Leishmania donovani (strain BPK282A1)) (UniProt E9BSI1); assay: Leishmania donovani Ubiquitin Activating Enzyme (LdE1); format: functional; settings: 30 µM
T1 sequence (whole entry): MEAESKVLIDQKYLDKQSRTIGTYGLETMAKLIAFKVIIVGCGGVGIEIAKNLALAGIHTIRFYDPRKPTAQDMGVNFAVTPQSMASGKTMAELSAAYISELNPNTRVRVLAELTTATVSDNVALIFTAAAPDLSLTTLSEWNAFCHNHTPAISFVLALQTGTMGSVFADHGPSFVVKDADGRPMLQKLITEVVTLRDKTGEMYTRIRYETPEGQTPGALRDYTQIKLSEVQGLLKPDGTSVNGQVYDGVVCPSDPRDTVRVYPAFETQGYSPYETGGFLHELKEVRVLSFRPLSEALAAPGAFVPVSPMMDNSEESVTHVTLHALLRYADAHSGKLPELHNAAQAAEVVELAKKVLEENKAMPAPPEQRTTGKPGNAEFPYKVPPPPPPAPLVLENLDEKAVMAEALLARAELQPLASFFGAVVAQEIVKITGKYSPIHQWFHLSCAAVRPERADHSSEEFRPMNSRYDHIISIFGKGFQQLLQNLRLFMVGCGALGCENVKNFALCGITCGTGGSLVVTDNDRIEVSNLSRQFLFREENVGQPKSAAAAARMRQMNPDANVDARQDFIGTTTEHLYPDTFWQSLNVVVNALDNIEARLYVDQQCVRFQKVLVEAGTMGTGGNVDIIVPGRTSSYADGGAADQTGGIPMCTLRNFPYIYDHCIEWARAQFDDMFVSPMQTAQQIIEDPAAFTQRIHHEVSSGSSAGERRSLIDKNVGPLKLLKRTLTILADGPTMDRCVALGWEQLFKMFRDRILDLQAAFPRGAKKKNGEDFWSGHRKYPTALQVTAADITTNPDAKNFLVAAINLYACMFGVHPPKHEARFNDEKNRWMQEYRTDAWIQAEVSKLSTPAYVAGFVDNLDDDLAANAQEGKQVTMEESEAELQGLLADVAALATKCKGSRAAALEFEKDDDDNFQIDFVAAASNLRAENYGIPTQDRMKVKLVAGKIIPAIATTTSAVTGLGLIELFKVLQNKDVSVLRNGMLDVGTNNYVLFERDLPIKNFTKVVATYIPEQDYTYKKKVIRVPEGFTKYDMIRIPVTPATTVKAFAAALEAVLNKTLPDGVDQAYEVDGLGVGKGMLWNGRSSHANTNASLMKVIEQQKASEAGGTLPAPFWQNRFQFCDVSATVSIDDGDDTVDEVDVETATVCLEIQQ

[3] = target: T2, Aspartate--tRNA(Asp/Asn) ligase (Mycobacterium tuberculosis (strain ATCC 25618 / H37Rv)) (UniProt P9WFW3); assay: Assay for Asp RNA synthetase-1 from Mycobacterium tuberculosis; format: functional; settings: 30 µM; further: in the data most compounds retested in dose-response had high values
T2 sequence (whole entry): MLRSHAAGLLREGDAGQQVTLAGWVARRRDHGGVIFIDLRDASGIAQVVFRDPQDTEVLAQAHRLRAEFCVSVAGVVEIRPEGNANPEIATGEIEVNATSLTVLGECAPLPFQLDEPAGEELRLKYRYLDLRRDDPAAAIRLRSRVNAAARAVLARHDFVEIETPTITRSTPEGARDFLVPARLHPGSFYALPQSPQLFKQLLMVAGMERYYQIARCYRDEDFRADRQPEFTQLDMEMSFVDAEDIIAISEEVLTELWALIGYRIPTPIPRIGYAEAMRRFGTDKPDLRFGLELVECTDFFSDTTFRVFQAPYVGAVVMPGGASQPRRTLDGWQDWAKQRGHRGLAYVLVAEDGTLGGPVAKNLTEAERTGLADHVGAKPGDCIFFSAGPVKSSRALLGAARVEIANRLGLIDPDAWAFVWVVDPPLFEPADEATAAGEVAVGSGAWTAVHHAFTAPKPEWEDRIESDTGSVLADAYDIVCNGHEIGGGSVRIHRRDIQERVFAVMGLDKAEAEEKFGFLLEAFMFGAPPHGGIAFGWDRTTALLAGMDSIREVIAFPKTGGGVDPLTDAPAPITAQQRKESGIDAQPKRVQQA

[4] = target: Sialic acid-binding Ig-like lectin 9 (Homo sapiens) (UniProt Q9Y336); assay: Hs-Siglec9 ALPHAscreen SOP 20170721; settings: 10 µM
[5] = test system: Trypanosoma cruzi; assay: Trypanosoma cruzi phosphomannomutase and mannose-1-phosphate guanylyltransferase assay; format: functional; settings: 10 µM
[6] = target: T3, Arginase-2, mitochondrial (Homo sapiens) (UniProt P78540); assay: in vitro enzyme assay to detect the production of urea directly proportional to the activity of Arginase II; format: functional; settings: 33.3 µM; further: in the data most compounds retested in dose-response had high values
T3 sequence (whole entry): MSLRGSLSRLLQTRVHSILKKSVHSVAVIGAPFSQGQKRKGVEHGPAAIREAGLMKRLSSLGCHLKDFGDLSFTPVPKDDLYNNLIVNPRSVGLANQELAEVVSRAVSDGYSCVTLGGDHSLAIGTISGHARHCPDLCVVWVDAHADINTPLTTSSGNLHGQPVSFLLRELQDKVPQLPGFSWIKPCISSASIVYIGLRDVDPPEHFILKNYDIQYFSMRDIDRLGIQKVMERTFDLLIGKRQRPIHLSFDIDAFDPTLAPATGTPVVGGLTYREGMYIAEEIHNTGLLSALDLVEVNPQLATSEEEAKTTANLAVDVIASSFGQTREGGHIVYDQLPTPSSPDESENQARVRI

[7] = target: T4, Proteasome subunit beta (Trypanosoma cruzi) (UniProt O96673); assay: Trypanosoma cruzi proteasome chymotrypsin-like activity (TcProtChymo) assay.; further: in the data most compounds retested in dose-response had high values; format: functional; settings: 9.37 µM
T4 sequence (whole entry): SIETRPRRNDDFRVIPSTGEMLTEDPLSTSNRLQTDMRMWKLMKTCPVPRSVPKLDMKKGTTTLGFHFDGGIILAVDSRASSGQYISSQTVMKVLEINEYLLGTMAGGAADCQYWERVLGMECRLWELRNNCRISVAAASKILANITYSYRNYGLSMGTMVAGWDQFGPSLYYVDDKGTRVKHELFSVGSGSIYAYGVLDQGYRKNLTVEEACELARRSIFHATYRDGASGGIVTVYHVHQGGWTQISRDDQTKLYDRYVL

[8] = species: Homo sapiens; assay: To identify inhibition of the IFN signalling (Jak-Stat) pathway via expression of an eGFP reporter gene under the control of an IFN-stimulated response element (ISRE) containing MxA promoter.; format: functional; settings: 30 µM
[9] = target: Shiga toxin 2 (Escherichia coli O157:H7) (UniProt P09385+P09386); assay: E. coli 0.157:H7 Shiga Toxin SOP - stx2 screening assay; format: functional; settings: 30 µM
[10] = target: T5, Tyrosyl-tRNA synthetase, putative (Trypanosoma cruzi (strain CL Brener)) (UniProt Q4DSP6); assay: Trypanosoma cruzi tyrosyl tRNA synthetase (TcYRS) _High Tyrosine SOP; format: functional; settings: 30 µM; further: in the data most compounds retested in dose-response had high values
T5 sequence (whole entry): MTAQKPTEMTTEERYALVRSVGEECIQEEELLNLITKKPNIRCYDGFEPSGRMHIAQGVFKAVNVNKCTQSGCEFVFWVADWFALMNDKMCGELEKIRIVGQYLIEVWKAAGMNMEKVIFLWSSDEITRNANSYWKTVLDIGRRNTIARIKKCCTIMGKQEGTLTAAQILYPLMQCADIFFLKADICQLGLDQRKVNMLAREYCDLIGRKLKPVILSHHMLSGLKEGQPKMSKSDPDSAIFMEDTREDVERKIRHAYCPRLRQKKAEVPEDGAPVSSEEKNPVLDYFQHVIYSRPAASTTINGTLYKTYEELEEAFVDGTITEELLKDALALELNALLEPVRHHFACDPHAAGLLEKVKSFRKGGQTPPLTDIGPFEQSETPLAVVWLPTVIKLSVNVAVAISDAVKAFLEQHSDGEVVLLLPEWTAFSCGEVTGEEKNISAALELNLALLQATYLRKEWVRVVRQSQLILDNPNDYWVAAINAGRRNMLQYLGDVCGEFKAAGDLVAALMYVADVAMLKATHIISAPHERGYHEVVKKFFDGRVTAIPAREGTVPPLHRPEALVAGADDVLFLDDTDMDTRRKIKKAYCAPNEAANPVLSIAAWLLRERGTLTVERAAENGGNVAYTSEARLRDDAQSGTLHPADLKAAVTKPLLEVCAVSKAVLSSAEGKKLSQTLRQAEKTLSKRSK

[11] = target: T5, Tyrosyl-tRNA synthetase, putative (Trypanosoma cruzi (strain CL Brener)); assay: Trypanosoma cruzi tyrosyl tRNA synthetase (TcYRS) SOP; format: functional; settings: 30 µM
[12] = target: Chromo domain-containing protein 1 (Saccharomyces cerevisiae (strain ATCC 204508 / S288c) (Baker's yeast)) (UniProt P32657); assay: ScCHD-1 Enzyme Inhibition Assay; format: functional; settings: 30 µM; further: in the data most compounds retested in dose-response had high values
Chromo domain-containing protein 1 (Saccharomyces cerevisiae (strain ATCC 204508 / S288c) (Baker's yeast)), sequence (P32657 whole entry, the tested form may be a part): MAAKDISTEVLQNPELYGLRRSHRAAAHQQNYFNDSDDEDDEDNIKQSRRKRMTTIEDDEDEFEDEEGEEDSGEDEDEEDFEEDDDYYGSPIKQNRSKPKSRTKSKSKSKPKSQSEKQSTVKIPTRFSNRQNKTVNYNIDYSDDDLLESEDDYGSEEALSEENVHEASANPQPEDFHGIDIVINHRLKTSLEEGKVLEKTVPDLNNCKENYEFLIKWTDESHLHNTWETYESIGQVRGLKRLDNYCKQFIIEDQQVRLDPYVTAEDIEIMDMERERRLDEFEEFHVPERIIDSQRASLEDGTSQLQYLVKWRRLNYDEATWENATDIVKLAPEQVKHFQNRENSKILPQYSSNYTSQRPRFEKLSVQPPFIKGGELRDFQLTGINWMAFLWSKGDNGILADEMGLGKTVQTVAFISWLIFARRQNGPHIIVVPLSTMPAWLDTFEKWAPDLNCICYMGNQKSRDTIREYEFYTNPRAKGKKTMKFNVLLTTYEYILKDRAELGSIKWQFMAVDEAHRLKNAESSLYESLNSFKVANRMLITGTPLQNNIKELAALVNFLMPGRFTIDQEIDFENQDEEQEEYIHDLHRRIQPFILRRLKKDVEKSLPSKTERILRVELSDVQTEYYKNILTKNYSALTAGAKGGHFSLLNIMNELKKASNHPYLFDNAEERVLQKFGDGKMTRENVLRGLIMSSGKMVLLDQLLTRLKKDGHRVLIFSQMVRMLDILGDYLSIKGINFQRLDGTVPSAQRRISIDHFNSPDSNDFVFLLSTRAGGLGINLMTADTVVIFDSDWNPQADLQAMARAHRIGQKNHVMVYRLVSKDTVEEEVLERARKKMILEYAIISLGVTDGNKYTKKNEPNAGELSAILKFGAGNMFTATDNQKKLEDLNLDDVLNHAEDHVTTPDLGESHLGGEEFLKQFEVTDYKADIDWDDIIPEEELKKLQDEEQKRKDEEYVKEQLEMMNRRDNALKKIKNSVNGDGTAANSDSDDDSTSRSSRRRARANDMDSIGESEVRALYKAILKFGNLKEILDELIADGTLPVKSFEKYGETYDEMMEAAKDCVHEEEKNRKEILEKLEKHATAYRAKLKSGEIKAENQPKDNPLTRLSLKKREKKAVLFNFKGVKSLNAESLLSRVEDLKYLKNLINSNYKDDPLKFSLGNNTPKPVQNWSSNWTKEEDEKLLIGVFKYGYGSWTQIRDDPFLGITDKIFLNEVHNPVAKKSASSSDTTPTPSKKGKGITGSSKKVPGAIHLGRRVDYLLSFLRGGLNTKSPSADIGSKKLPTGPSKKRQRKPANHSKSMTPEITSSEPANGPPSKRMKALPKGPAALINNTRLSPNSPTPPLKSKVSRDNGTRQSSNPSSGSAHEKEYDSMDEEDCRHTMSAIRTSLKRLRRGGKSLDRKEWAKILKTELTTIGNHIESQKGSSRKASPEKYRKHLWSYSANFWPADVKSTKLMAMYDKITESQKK

Protein translocase subunit SecA (Escherichia coli (strain K12)), sequence (P10408 whole entry): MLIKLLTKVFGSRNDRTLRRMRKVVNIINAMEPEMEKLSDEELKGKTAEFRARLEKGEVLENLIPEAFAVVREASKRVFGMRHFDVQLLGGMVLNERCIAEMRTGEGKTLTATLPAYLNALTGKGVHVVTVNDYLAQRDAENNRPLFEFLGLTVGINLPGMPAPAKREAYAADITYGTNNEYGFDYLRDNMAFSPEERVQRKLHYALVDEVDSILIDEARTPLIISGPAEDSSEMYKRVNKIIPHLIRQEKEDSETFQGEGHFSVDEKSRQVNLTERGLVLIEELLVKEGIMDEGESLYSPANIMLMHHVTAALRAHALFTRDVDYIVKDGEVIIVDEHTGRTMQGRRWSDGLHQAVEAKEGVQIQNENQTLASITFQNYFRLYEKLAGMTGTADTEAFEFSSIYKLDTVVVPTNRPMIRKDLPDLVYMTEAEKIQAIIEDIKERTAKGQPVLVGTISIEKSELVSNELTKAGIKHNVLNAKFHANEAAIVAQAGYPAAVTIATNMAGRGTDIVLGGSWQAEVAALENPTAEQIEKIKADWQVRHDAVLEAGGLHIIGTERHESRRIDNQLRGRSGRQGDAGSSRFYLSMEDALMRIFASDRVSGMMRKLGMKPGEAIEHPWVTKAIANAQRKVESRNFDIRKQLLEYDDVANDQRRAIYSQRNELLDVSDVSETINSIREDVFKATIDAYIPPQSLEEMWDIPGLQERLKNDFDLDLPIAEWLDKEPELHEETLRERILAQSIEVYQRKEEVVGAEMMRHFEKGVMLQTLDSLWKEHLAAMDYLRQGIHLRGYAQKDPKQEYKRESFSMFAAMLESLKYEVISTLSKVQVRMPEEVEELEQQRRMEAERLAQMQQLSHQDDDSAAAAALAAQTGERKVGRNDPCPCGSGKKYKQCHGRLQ
Sialic acid-binding Ig-like lectin 9 (Homo sapiens), sequence (Q9Y336 whole entry): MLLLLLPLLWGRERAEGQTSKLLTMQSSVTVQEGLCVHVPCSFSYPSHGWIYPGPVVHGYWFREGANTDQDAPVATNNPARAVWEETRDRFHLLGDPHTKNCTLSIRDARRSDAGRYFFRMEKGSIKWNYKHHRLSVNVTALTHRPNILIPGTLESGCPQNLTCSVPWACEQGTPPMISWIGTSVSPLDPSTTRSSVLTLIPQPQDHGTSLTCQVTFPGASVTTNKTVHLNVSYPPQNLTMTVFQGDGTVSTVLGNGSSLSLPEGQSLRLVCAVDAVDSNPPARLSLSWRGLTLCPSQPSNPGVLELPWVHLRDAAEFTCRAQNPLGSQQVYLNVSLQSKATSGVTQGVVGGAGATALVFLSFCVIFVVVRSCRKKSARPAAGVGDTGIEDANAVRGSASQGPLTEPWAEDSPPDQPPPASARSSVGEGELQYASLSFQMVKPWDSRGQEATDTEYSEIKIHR

SMILES	Percent Effect [1]	Percent Effect [2]	Percent Effect [3]	Percent Effect [4]	Percent Effect [5]	Percent Effect [6]	Percent Effect [7]	Percent Effect [8]	Percent Effect [9]	Percent Effect [10]	Percent Effect [11]	Percent Effect [12]
COc1ccc(Cl)cc1CC(=O)N1CCN(CCO)CC1	-6.68%	10.4%	1.78%	0.349%	-4.1%	4.71%	0.877%	12.1%	-8.21%	-1.96%	-2.35%	2.44%
Cc1ccc(C(NC(=O)[C@H]2CC[C@@H](O)CC2)c2cccnc2)cc1C (stereo partly drawn)	–	–	-3.21%	–	–	–	–	–	–	–	–	–
Cc1noc(C)c1CN1CCO[C@H]2CNC[C@H]21	-3.48%	9.09%	7.37%	-4.93%	-4.19%	-2.02%	20%	8.41%	2.96%	0.526%	7.69%	-4.21%
c1cnc(N2CCC3(COCCN(CC4CC4)C3)C2)nc1 (stereo not drawn)	-1.87%	3.9%	6.45%	-2.75%	-3.21%	0%	14.2%	-5.95%	3.4%	3.68%	10.3%	-1.41%
CCN(CC)c1ccc(-c2nc(-c3cccc(OC)c3OC)no2)cn1	–	–	-4.22%	–	–	–	–	–	–	–	–	–
